# The sample as a whole holds a higher share of hits than the screen did.
# VHR inh color: blocks the human dual specificity phosphatase VHR1; actives 0.7% (n = 50,000); P51452; inhibition, % at 20 µM; recombinant VHR phosphatase, colorimetric substrate read-out; in the data active = inhibition above about 60%
# Target sequence (P51452 whole entry, looked up): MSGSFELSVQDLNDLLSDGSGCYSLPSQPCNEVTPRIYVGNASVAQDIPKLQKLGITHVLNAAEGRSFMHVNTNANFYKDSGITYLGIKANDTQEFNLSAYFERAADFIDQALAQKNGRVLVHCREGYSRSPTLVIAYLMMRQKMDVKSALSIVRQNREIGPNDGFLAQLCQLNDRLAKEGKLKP
# Numbers stand for hits; 0 = inactive.
SMILES,VHR inh color
CC1=C(C(=O)OCCCc2ccccc2)C(c2cccs2)NC(=O)N1 (configuration not stated),0
Cc1nc2cc(-c3cccc(F)c3)nn2c(C)c1Cl,0
CN(/N=C/c1cccc(Oc2ccccc2)c1)c1ccccc1,0
CC1=C(C(=O)OC(C)C)C(c2ccccc2Br)CC(=O)N1 (configuration not stated),102
N#C/C(=C\c1ccc(-c2ccc3c(c2)COC3=O)o1)c1nc2ccccc2[nH]1,64
Cc1nc(N)sc1-c1csc(Nc2ccc(S(N)(=O)=O)cc2)n1,0
O=C(c1ccccc1CCc1ccccc1)N1CCCc2ccccc21,0
Cc1ccc(S(=O)(=O)N2CCN(C(=O)COc3ccc(Cl)cc3)CC2)cc1,86.7
CCc1ccc(-n2c(C)cc(/C=N/NC(=O)c3cccnc3)c2C)cc1,0
Cc1nc(NC(=O)c2ccccc2)sc1-c1csc(Nc2cccc(C(=O)O)c2)n1,0
O=C(Nc1ccccc1)Nc1nnc(C(c2ccccc2)c2ccccc2)s1,0
COc1ccc(S(=O)(=O)Nc2ccc(Oc3ccccc3)cc2)cc1Br,0
Cc1ccc(OCC(=O)Nc2sc3c(c2C(N)=O)CCC3)c(C)c1,0
COc1ccccc1NC(=O)CCN1C(=O)S/C(=C/c2ccc(OC)c(OC)c2)C1=O,0
COc1ccc(Cl)cc1C(=O)Nc1cccc(F)c1,0
Cc1ccc(/C=N/NC(=O)C(C)O)cc1 (configuration not stated),0
COc1ccc(N=C2CC(C)(C)CC(=O)/C2=C(O)\C=C\c2ccccc2)cc1,0
CCOc1ccc(N2Cc3ccc(C(=O)NN)cc3C2)cc1,91.0
COC(=O)COc1c(Cl)cc(/C=C(/C#N)C(=O)Nc2cccc(Br)c2)cc1Cl,0
Cc1ccc(NCC(=O)N/N=C\c2ccc(OCc3ccccc3)cc2)cc1,0
N#C/C(=C\c1ccc(-c2ccc3c(c2)COC3=O)o1)C(N)=O,0
Cc1cccnc1NC(=O)c1ccccc1NC(=O)c1ccccc1,0
C/C=C/C=C/C(=O)N1C(=O)C(=O)c2cc(Br)ccc21,0
Cc1cc(Br)c(-c2ccc(/C=C3/NC(=S)NC3=O)o2)cc1C,91.1
CCC1CCCCN1S(=O)(=O)c1ccc(C)c(C)c1 (configuration not stated),0
SMILES,VHR inh color
c1ccc(Nc2nc(-c3ccccc3)[n+](-c3ccccc3)s2)cc1,96.7
CC1(C)Nc2ccccc2N(Cc2ccc(Cl)c(Cl)c2)C1=O,0
CC(Oc1ccccc1)C(=O)Nc1cc([N+](=O)[O-])ccc1Cl (configuration not stated),0
CC(=O)COc1ccc2c(C)cc(=O)oc2c1C,0
O=C1c2ccccc2C(=O)c2c1cc(Nc1ccccc1)c1nsnc21,0
COC(=O)c1ccccc1NC(=O)COc1ccc2ccccc2c1,0
CCCOC(=O)c1c(N)sc2c1CCC2,0
O=C(O)/C=C/c1cccc(N2C(=O)C=CC2=O)c1,0
CCOc1ccccc1NC(=O)C1C2CCC3C(CCC21)C3(Cl)Cl (configuration not stated),119
Cc1cc(NS(=O)(=O)c2ccc(NC(=O)c3cc(Cl)cc(Cl)c3)cc2)no1,0
CC1=C(C(=O)OC(C)C)C(c2ccc(F)c(Br)c2)CC(=O)N1 (configuration not stated),118
CC1=C(C(=O)OCc2ccccc2)C(c2ccc(F)c(Br)c2)CC(=O)N1 (configuration not stated),0
O=C(Nc1ccc(Cl)cc1)Nc1nnc(COc2ccc(Cl)cc2Cl)s1,0
Cn1/c(=N\N=C\c2ccc(Br)cc2)sc2ccccc21,0
Cc1ccc([N+](=O)[O-])cc1NC(=O)C1C2C3CCC(C3)C12 (configuration not stated),0
Cc1ccc(C)c(NCn2nnc3ccccc32)c1,0
Cc1ccc(S(=O)(=O)NC(C)(C)CN2CCOCC2)cc1,0
CC(C)C1=NN2C(=N)/C(=C/c3ccc(-c4cccc([N+](=O)[O-])c4)o3)C(=O)N=C2S1,0
C=CCN1C(=O)/C(=C\c2ccc(-c3ccc(C)cc3Br)o2)C(=O)NC1=S,87.8
CCOC(=O)c1c(NC(=O)c2cccc(OC)c2)sc(C(=O)Nc2ccccc2OC)c1C,0
CC(C)C1=NN2C(=N)/C(=C/c3ccc(Sc4ccc(Cl)cc4)o3)C(=O)N=C2S1,109.8
O=C(Nc1ccccc1)Nc1nc(C(c2ccccc2)c2ccccc2)cs1,88.4
Cc1nc2cc(-c3cccc(Cl)c3)nn2c(C)c1Cl,0
COc1ccc(C(=O)Nc2cc(C)cc(C)c2)c(OC)c1,0
COC(=O)c1cc(NC(=O)c2cc(-c3cccc(OC)c3)nc3ccccc23)cc(C(=O)OC)c1,0
SMILES,VHR inh color
CCOc1ccc(C(=O)Nc2cc(=O)n(C)c(=O)n2C)cc1,0
C=CCSC1=C(C#N)C2(CCCCC2)C(C#N)C(=O)N1 (configuration not stated),0
O=C(Nc1ccccc1)Nc1nccs1,0
Cc1cc(C(=O)N/N=C/c2ccc(-c3cccc(C(=O)O)c3)o2)n[nH]1,0
Cc1ccc2[nH]c3nc(N/N=C/c4ccc([N+](=O)[O-])cc4)nnc3c2c1,0
C=CCN1C(=O)/C(=C\c2cn(C)c3ccccc23)C(=O)NC1=S,0
CCOc1cc(C2C(C(=O)OCC3CCCO3)=C(C)NC3=C2C(=O)CCC3)cc([N+](=O)[O-])c1O (configuration not stated),0
O=C(Nc1ccc2nc(SCc3ccccc3)sc2c1)c1ccccc1C(=O)N1CCOCC1,0
COc1ccc(/C=C2\SC(=O)N(CCC(=O)Nc3cccc(C)c3)C2=O)cc1OC,80
O=C1NC(=S)N/C1=C/c1ccc(-c2cc(C(=O)O)ccc2Cl)o1,0
O=C1NC(=O)N(c2ccccc2)C(=O)/C1=C\c1ccc(-c2cccc(C(=O)O)c2)o1,0
CC(=O)NC1=NC(=O)/C(=C\c2cccs2)S1,0
CC1=C(C(=O)Nc2ccc(Br)cc2)C(c2ccc(F)cc2)NC(=O)N1 (configuration not stated),0
CC1=C(C(=O)OC(C)C)C(c2cccc(Br)c2)NC(=O)N1 (configuration not stated),0
CCOC(=O)/C(C#N)=N/Nc1ccc2c(c1)c1ccccc1n2CC,0
COc1ccc(-c2csc(Nc3ccccc3)n2)cc1,0
CC(C)N1CCC(=NNC(=O)C(O)c2ccccc2)CC1 (configuration not stated),0
CCCC1=NN2C(=N)/C(=C/c3ccc(-c4ccc(Cl)cc4Cl)o3)C(=O)N=C2S1,0
O=C(Nc1cccc2ccccc12)C1C2CCC3C(CCC21)C3(Cl)Cl (configuration not stated),0
CCOC(=O)c1c(C)nn(Cc2ccccc2)c1N,0
Cc1nc(NC(=O)c2ccccc2)sc1-c1csc(Nc2ccc(O)cc2)n1,71
CN1C(=O)C(=Cc2ccc(N3CCCC3)c([N+](=O)[O-])c2)C(=O)N(C)C1=O,90.5
CCOc1cccc(/C=C2/SC(=S)NC2=O)c1O,0
CC(=O)c1ccc(N2C(=O)C3C4C=CC(CC4)C3C2=O)cc1 (configuration not stated),0

# Compound activity: PubChem, Sanford-Burnham Center for Chemical Genomics
